In assay [1] the target is Cytochrome P450 2C9 (Homo sapiens) (UniProt P11712). In words: Cytochrome P450 family 2 subfamily C member 9 (CYP2C9) small molecule antagonists: luciferase biochemical (cell-free) qHTS assay (AID 1645842; active means well fitted curve in the direction sought with a large enough effect in the repeat runs; an effect the other way counts as inactive or inconclusive; further: nearly all actives have a fitted effect of over 55% in size; further: potency means the concentration at half of the fitted maximal effect). Put shortly:
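Luminescence, after 20 min with luciferin detection reagent, reflected CYP2C9 turnover during a 1 h NADPH-driven reaction at 37C. Enzyme-substrate mix contained 0.4% bovine serum albumin and was preincubated with compound 10 min at room temperature.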

Assay [2] is described as follows: Primary qHTS for inhibitors of nuclear receptor binding SET domain protein 2 (NSD2) in an RCH-ACV wild type WT cells (2C) (AID 1645877). Further: nearly all actives have a fitted effect of over 70% in size. Further: potency means the concentration at half of the fitted maximal effect. Background: In qHTS, concentration-response curves come from the screen itself.
The nature of assay [3]: Primary qHTS for inhibitors of nuclear receptor binding SET domain protein 2 (NSD2) in an isogenic RCH-ACV NSD2 p.E1099K mutant (9B) (AID 1645876). Further: nearly all actives have a fitted effect of over 70% in size. Further: potency means the concentration at half of the fitted maximal effect.
In assay [4] the target is N-terminal Xaa-Pro-Lys N-methyltransferase 1 (Homo sapiens) (UniProt Q9BV86). In words: Confirmatory qHTS for Inhibitors of N-terminal methyltransferase 1 (NTMT1): MTaseGlo Assay (AID 1645874). Further: nearly all actives have a fitted effect of over 65% in size. Further: potency means the concentration at half of the fitted maximal effect. Put shortly: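 qHTS format: NTMT1 125 nM, SAM 100 uM, peptide SPKRIA 1 uM final; 15 min compound preincubation, 30 min reaction at room temperature. MTase-Glo luminescence.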
The next assay has as its target Papain (Carica papaya) (UniProt P00784). Put plainly: Primary qHTS assay for inhibitors of the protease papain (AID 1645873).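 Further: papain turnover of Z-FR-AMC read as the AMC fluorescence gain over 10 min; series mostly up to about 50 µM.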

SMILES strings stand for the structures. “And” between values parts separate entries of the source, which are not always exact repeats. Equal values may be shown once. Inconclusive results are not listed. The source made the active and inactive calls. Unless noted, the call rests on the fitted dose curve; in most records, active means well fitted curve in the direction sought with a large enough effect; inconclusive means small, poorly fitted or top-dose-only effect, or another doubt; inactive means no such curve, though single readings can be large; an effect the other way counts as inactive or inconclusive. *1 amine or outer side, *2 acyl side, *3 side chain or, on linkers, in order; H or OH if unused. Where a SMILES comes first, the peptide text is derived from it. Bridges are numbered along the chain shown (N, C = ends). [ ]: non-standard residue; d: D form. The star is where a group is joined. pTerphenylCO(4''-OnC5H11) = CCCCCOc1ccc(-c2ccc(-c3ccc(C(=O)*)cc3)cc2)cc1; Orn(4R-OH,5R-OH) = O=C([C@H](C[C@@H](O)[C@@H](O)N[*:3])N[*:1])[*:2]; hTyr(3S-OH,4S-OH) = N[C@H](C(=O)O)[C@H](O)[C@@H](O)c1ccc(O)cc1; Pro(3S-OH,4S-Me) = C[C@H]1CN[C@H](C(=O)O)[C@H]1O; Hyp = O=C(O)[C@@H]1C[C@@H](O)CN1

Sequence of N-terminal Xaa-Pro-Lys N-methyltransferase 1 (Homo sapiens) (Q9BV86 whole entry, looked up): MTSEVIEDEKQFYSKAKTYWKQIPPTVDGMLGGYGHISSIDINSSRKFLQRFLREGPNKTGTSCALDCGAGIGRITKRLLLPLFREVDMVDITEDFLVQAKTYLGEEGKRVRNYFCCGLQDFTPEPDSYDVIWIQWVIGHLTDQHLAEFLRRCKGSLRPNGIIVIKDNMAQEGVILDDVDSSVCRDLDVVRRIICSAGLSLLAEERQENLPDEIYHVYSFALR
Sequence of Cytochrome P450 2C9 (Homo sapiens) (P11712 whole entry, looked up): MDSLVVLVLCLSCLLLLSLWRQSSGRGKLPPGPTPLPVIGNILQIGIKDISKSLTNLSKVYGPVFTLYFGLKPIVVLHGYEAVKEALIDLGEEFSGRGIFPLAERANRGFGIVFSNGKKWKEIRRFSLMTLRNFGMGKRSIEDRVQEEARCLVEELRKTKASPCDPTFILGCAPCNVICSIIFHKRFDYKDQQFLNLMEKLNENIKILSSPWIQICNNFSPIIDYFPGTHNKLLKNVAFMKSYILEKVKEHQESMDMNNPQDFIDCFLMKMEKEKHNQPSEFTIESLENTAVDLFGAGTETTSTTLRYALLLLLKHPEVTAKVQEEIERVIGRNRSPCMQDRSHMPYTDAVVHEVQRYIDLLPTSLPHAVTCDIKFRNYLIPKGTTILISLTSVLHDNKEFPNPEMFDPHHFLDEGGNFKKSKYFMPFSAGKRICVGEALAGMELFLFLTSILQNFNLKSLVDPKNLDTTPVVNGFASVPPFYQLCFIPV
Sequence of Papain (Carica papaya) (P00784 whole entry, looked up): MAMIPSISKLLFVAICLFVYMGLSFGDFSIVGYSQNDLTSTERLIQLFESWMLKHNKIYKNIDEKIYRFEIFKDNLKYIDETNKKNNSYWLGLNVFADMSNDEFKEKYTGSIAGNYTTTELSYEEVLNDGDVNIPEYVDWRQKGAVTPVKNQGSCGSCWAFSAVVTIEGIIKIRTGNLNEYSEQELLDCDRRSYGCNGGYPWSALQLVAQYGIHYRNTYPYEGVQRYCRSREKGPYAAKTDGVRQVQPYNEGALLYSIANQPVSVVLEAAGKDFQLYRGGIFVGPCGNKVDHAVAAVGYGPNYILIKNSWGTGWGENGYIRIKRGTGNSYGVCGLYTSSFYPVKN

`NC(=O)c1cccc2[nH]c(-c3ccc(C4CCCN4)cc3F)nc12` (stereo not given): the Potency in assay [1] is 10.7 µM (active); in assay [2], 18.3 µM (active).

As for `O=C(NCCCN1CCOCC1)c1cnn2c(-c3ccccc3)cc(-c3ccccc3)nc12`, the Potency in assay [1] was 3.79 µM (active). For the same compound, the Potency result in assay [3] and in assay [2] was “inactive” each time.

`O=C(Cc1c(F)cccc1F)Nc1cc(OCc2ccc(Cl)cc2)ccn1`: in assay [4], the Potency entry is “inactive”. In addition, the Potency in assay [3] was 18.3 µM (active).

Consider `CCOC(=O)c1cnc2ccc(-c3cncc(NS(=O)(=O)c4ccccc4)c3)cn12`, for which the Potency in assay [1] is 0.134 µM (active); in assay [3] it was 0.29 µM (active); in assay [2], 0.258 µM (active).

In the case of `CCS(=O)c1nc(-c2cccc(OCc3ccccc3)c2)cc(C(F)(F)F)n1` (stereo not given), the Potency in assay [1] was 10.7 µM (active); in assay [3], 5.15 µM (active); in assay [2], 3.25 µM (active).

For `Cn1cc(-c2ccc3c(c2)CCN3C(=O)Cc2cccc(C(F)(F)F)c2)c2c(N)ncnc21`, the Potency in assay [1] was 12 µM (active). Besides, the Potency entry in assay [2] was “inactive”.

For `COc1cc(NC(=O)c2cccc(-n3cc(NC(=O)Nc4cccc(C)c4)cn3)c2)cc(OC)c1OC`, the Potency is 2.68 µM (active) in assay [1], 8.17 µM (active) in assay [3] and 9.16 µM (active) in assay [2].

Turning to `CCN(Cc1ccccc1)C(=O)Cn1c(=O)n(C)c2cnc(-c3ccccc3)nc21`, the Potency in assay [1] was 19 µM (active). Also, the Potency result in assay [3] and in assay [2] was “inactive” each time.

As for `CN(C)CCN(Cc1ccc(-c2ccc(CNCCc3ccccc3)cc2)cc1)C(=O)CCC1CCCC1`, the Potency in assay [1] is 19 µM (active); in assay [3], 2.58 µM (active); in assay [2], 2.3 µM (active).

Take `S=C(c1ccc(-c2ccc(Cl)c(Cl)c2)o1)N1CCCCC1`: the Potency in assay [1] was 3.38 µM (active). Also, in assay [2], the Potency result was “inactive”.

Consider `COc1cccc(-c2cn(-c3ccc(CCN4CCC(O)CC4)cc3)c3ncnc(N)c23)c1`, for which the Potency in assay [4] is 35.5 µM (active); in assay [3], 1.63 µM (active); in assay [2], 1.83 µM (active).

For `CN1CC2CN(c3ccc4oc5ccccc5c(=O)c4c3)CC2C1` (stereo not given), the Potency entry in assay [1] is “inactive”. Further, the Potency in assay [2] is 12.6 µM (active).

In the case of `CCCCNc1ncc(-c2ccc(CN3CCOCC3)cn2)c(NC2CCC(O)CC2)n1` (stereo not given), in assay [1], the Potency entry was “inactive”. Also, in assay [2], the Potency is 632 nM (active) and 1.15 µM (active).

In the case of `NCCCC(=O)O`, the compound was called inactive with Papain (Carica papaya).

In the case of `Cc1nc(C(=O)N2CCC[C@H]2Cc2nnc(-c3ccccc3)o2)c(-c2ccccc2F)s1`, the Potency in assay [1] is 10.7 µM (active). Also, the Potency entry in assay [3] and in assay [2] was “inactive” each time.

Turning to `C[C@H](Nc1cc2c(-c3ccc4c(c3)OCO4)noc2cn1)c1ccccc1`, in assay [1], the Potency is 1.69 µM (active). In addition, the Potency entry in assay [3] and in assay [2] was “inactive” throughout.

On to `CC(C)CCNC(=O)c1ccc2c(c1)nc(Nc1n[nH]c3ccc(-c4ccccc4OC(F)(F)F)cc13)n2C1CCC(O)CC1` (stereo not given), for which the values for the Potency in assay [1], in assay [3] and in assay [2] were 9.52 µM (active), 10.3 µM (active) and 14.5 µM (active), respectively.

Consider `Oc1cccc(-c2c3nc(c(-c4cccc(O)c4)c4ccc([nH]4)c(-c4cccc(O)c4)c4nc(c(-c5cccc(O)c5)c5ccc2[nH]5)CC4)C=C3)c1`, for which the Potency in assay [1] was 11 µM (active); in assay [3] it was 8.41 µM (active); in assay [2] it was 8.41 µM (active).

For `COCCCNC(=O)c1ccc(Cn2c(=O)c3ccccc3n(Cc3ccc(C(C)C)cc3)c2=O)cc1`, the Potency in assay [1] was 1.51 µM (active). The Potency result in assay [3] and in assay [2] was “inactive” each time.

In the case of `CCCCCOc1ccc(-c2ccc(-c3ccc(C(=O)N[C@H]4C[C@@H](O)[C@@H](O)NC(=O)[C@@H]5[C@@H](O)[C@@H](C)CN5C(=O)[C@H]([C@@H](C)O)NC(=O)[C@H]([C@H](O)[C@@H](O)c5ccc(O)cc5)NC(=O)[C@@H]5C[C@@H](O)CN5C(=O)[C@H]([C@@H](C)O)NC4=O)cc3)cc2)cc1` ({pTerphenylCO(4''-OnC5H11)}-[Orn(4R-OH,5R-OH)]T[Hyp][hTyr(3S-OH,4S-OH)]T[Pro(3S-OH,4S-Me)]; lactam 1-C), the Potency entry in assay [4] and in assay [3] was “inactive” in each case.

On to `COc1c(C(C)C)c(O)c(O)c2c1C(OC)[C@H]1OC(=O)[C@@]23CCCC(C)(C)[C@H]13` (stereo not given in full), for which the Potency result in assay [4] is “inactive”.

Take `CC(=O)NC(C)c1cnc(-c2cnc(Oc3ccc(OC(C)C)cc3)s2)s1` (stereo not given): the values for the Potency in assay [1], in assay [3] and in assay [2] were 9.52 µM (active), 10.3 µM (active) and 8.17 µM (active), respectively.

On to `Cn1c(=O)c(F)c(Nc2ccc(I)cc2F)c2c(=O)n(CC(O)CO)cnc21` (stereo not given), for which the Potency is 9.52 µM (active) in assay [1], 23 µM (active) in assay [3] and 23.1 µM (active) in assay [2].

`CNS(=O)(=O)c1ccccc1Nc1nc(Nc2ccc(N3CCN(C)CC3)cc2OC)ncc1Br`: the Potency entry in assay [1] is “inactive”. The Potency was 0.649 µM (active) in assay [3] and 0.728 µM (active) in assay [2].

As to `NCC(CNc1nc(Nc2cccc(NC(=O)N3CCCC3)c2)ncc1I)C(=O)c1cccs1` (stereo not given), the Potency is 22.4 µM (active) in assay [4] and 1.15 µM (active) in assay [3].

In the case of `CC(C)(C)c1ccc(C(=O)Nc2cc(Cl)c(Br)cc2C(=O)O)cc1`, the Potency is 16.9 µM (active) in assay [1] and 11.5 µM (active) in assay [2].

Consider `CCOc1ccc(Cc2nc(-c3c(C)nc4ccccn34)cs2)cc1`, for which, in assay [4], the Potency result was “inactive”. The Potency in assay [3] and in assay [2] was 0.183 µM (active) in each case.

`C/C=C/C=C/C=C/C(=O)O[C@@H]1C=C2COC(=O)[C@]2(O)[C@@]2(C)CCCC(C)(C)[C@H]12`: the Potency entry in assay [4] is “inactive”. Besides, in assay [3], the Potency was 2.82 µM (active).

Take `CN(C)CCCn1cc(C2=C(c3c[nH]c4ccccc34)C(=O)NC2=O)c2ccccc21`: the Potency in assay [4] was 39.8 µM (active); in assay [3], 5.78 µM (active); in assay [2], 3.25 µM (active).

`CCCCOC(=O)NS(=O)(=O)c1sc(CC(C)C)cc1-c1ccc(Cn2ccnc2)cc1`: the Potency in assay [3] is 23.5 µM (active).

On to `C=C(C)C1CCC2(C(=O)O)CCC3(C)C(CCC4C5(C)C(C=O)C(O)C(C)(C)C5CCC43C)C12` (stereo not given), for which, in assay [3], the Potency entry is “inactive”.

Values taken from PubChem BioAssay (NCATS).
